Measurements published in PubChem BioAssay AID2156 (Johns Hopkins Ion Channel Center, 2009).
Hit rate of the full screen: of about 310,000 compounds, about 3,400 (1.1%) were called active. The sample holds actives, similar compounds and a random draw of the others, so the mix is not that of the screen.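 The calls were made as follows: active = fluorescence ratio B-score at most minus 3 library SDs, with starting brightness B-score within 2 library SDs (cut at about -5.5 in these data); inactive = the rest, inconclusive results apart.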

Target: Potassium voltage-gated channel subfamily KQT member 2 (Rattus norvegicus) (UniProt O88943)
Assay: rat KCNQ2 potassium channel inhibitors, primary screen, cell-based, CHO-K1, FluxOR thallium flux, B-score (AID 2156)
Conditions: 20 min, at 10 µM; active compounds read low

Chain of Potassium voltage-gated channel subfamily KQT member 2 (Rattus norvegicus) (O88943 whole entry, looked up): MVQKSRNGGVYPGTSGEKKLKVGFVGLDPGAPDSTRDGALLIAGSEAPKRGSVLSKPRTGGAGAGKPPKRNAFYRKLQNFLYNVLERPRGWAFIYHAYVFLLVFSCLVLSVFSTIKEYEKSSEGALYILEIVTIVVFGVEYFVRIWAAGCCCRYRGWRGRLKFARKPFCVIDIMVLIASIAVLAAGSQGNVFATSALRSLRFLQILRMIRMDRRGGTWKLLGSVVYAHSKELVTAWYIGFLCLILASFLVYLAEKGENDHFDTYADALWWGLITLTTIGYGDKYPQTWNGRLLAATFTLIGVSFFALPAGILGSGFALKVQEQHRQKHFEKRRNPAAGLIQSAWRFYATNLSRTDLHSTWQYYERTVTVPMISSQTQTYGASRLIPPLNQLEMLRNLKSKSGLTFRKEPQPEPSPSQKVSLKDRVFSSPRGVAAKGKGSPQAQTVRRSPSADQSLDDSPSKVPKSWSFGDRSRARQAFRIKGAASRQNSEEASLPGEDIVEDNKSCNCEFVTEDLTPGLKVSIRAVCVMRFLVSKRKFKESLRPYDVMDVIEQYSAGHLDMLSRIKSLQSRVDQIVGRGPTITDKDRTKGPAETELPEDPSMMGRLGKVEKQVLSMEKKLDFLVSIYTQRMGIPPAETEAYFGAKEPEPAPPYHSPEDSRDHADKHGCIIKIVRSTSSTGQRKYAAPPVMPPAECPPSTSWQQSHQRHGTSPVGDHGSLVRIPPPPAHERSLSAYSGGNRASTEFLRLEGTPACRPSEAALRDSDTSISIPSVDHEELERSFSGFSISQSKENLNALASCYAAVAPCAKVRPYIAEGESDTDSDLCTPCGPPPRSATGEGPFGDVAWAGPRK

B-score, active:
O=C(OCC(=O)N(CCc1ccccc1)Cc1ccccc1)c1ccccc1[N+](=O)[O-] -6.77
CC(C)[C@H](NC(=O)OCc1ccccc1)C(=O)OCc1ccccc1 -7.34
Cc1ccc(C(=O)c2c(NC(=O)c3ccccc3)sc(C)c2C)cc1 -7.48
Cc1nc2ccccc2c(-c2ccccc2)c1C(=O)c1ccccc1 -9.15
COc1cc(C(=O)Nc2oc(-c3ccccc3)c(-c3ccccc3)c2C#N)cc(OC)c1OC -6.31
O=C(Cc1c[nH]c2ccccc12)OCCOC(=O)Cc1c[nH]c2ccccc12 -7.66
CCc1noc(C)c1C(=O)Oc1ccc(N(C)S(=O)(=O)c2ccc(C)c(C)c2)cc1 -6.86
CC(C)C(NC(=O)OCc1ccccc1)C(=O)OCC(=O)N1C(C)CCCC1C (stereo unspecified) -8.16
C=CS(=O)c1sc(Cl)c(N2CCOCC2)c1[N+](=O)[O-] (stereo unspecified) -15.5
O=C(Nc1ccccc1[N+](=O)[O-])C1C(c2ccccc2)=C1c1ccccc1 -5.88
Cc1ccccc1N1CCN(CC(=O)NCc2ccc(Cl)cc2)CC1 -8.15
Nc1ccccc1SC(C[N+](=O)[O-])c1ccccc1 (stereo unspecified) -7.63
Cc1ccc(S(=O)(=O)N2CCOCC2)cc1C(=O)Nc1ccccc1N1CCCC1 -6.63
Cc1ccc(C(C)C)cc1OCC(=O)Nc1ccccc1N1CCCC1 -8.31
CCOc1cc(N2CCOCC2)c(OCC)cc1NC(=O)c1ccc(C)s1 -6.48
Fc1ccc2[nH]c3c(N4CCSCC4)ncnc3c2c1 -10.1
Cc1cc(Cl)c2oc(C(=O)N(C)C(C)c3ccccn3)c(C)c2c1 (stereo unspecified) -5.81
O=C(NCc1ccccc1)C1=C[C@@H](c2ccc(C(F)(F)F)cc2)C[C@@H](OCc2ccc(CO)cc2)O1 -7.51
COc1ccccc1-c1n[nH]c2c1[C@H](C)CC[C@H]2C(C)C -10.1
O=C(CNCCC1=CCCCC1)Nc1ccccc1N1CCCCCC1 -8.12
CCc1ccccc1NC(=O)/C(=C/c1ccccc1)c1ccccc1 -9.3
CCN(CC)S(=O)(=O)c1ccc(N2CCOCC2)c(NC(=O)C2COc3ccccc3O2)c1 (stereo unspecified) -6.56

B-score, inactive:
N#Cc1cccc(OC(=O)c2ccc3c(=O)n4c(nc3c2)CCC4)c1 -0.01
C=CCOC(=O)C1=C(C)NC(C)=C(C(=O)OCC=C)C1c1cccs1 -2.85
Cc1c(C(=O)NCCCc2ccccc2)cccc1[N+](=O)[O-] -1.07
CCOC(=O)CSC1=C(C#N)C(c2ccco2)C(C(=O)OCc2ccccc2)=C(C)N1 (stereo unspecified) -2.55
Cc1cccc(N2CC(C(=O)Nc3ccccc3N3CCCC3)CC2=O)c1C (stereo unspecified)
CCOc1ccc(S(=O)(=O)NCCC(=O)NCC(C)(C)N2CCOCC2)cc1
C=CCOC(=O)C1=C(C)OC(N)=C(C#N)C1c1ccc(F)cc1 (stereo unspecified)
CC(OC(=O)CCCOc1ccccc1)C(=O)Nc1ccc(Cl)cn1 (stereo unspecified)
Cc1ncc(CO)c(/C=N/NC(=O)c2cccc(S(=O)(=O)N3CCCC3)c2)c1O -2.49
Nc1c(C(=O)Nc2ccc3c(c2)OCCO3)nnn1Cc1ccccc1 -0.47
CCCc1cc(=O)[nH]c2nnc(SCC(=O)Nc3nnc(SCC)s3)n12
COc1ccc(NC(=O)CN(C)C(=O)Cc2coc3cc(C)c(C)cc23)cc1 -0.02
COc1ccccc1CCC(=O)NNC(=O)c1ccncc1 -1.15
COC(=O)C1=C(C)N(c2ccc(Br)cc2)C(=O)/C1=C\c1ccco1 -1.96
C=CCn1c(C2CC(=O)N(c3ccc(C)cc3)C2)nc2ccccc21 (stereo unspecified)
c1ccc(-c2cc(N3CCCCC3)c3ccccc3n2)cc1 -0.16
CC(C)CN(C(=O)COC(=O)c1ccc2ccccc2c1)c1c(N)n(Cc2ccccc2)c(=O)[nH]c1=O
COc1ccccc1CNC(=O)COn1nnc2ccc(S(=O)(=O)N3CCOCC3)cc21
O=C(CN1CCN(c2ccc(Cl)cc2)CC1)NCc1cccs1 -0.84
O=C(O)c1ccccc1C(=O)Nc1ccccc1[N+](=O)[O-] -1
O=C(Nc1ccccc1N1CCCC1)c1ccc(F)c(S(=O)(=O)N2CCOCC2)c1 -0.88
O=S(=O)(Nc1cccc(-c2ccc(N3CCOCC3)nn2)c1)c1ccc(Cl)c(Cl)c1
Cc1cc(NC(=O)CSc2nc3cc(Cl)ccc3c(=O)n2Cc2ccco2)no1
COc1ccc(NS(=O)(=O)c2ccc(C)c(C(=O)NNC(=O)c3csc(N4CCOCC4)n3)c2)cc1 -0.78
Cc1cc(C)c(S(=O)(=O)N2CCCC2CNC(=O)c2ccc3c(c2)OCO3)c(C)c1 (stereo unspecified) -3.59
CCOc1ccc(S(=O)(=O)Nc2ccc(C(=O)NCCCN3CCCC3=O)cc2)cc1
COc1cccc(N2CC(C(=O)NCc3n[nH]c(=O)c4ccccc34)CC2=O)c1 (stereo unspecified)
CC1=NNC(=O)C1Cc1c(Cl)cccc1Cl (stereo unspecified)
CC(=O)N1N=C(c2ccccc2)OC1c1cccnc1 (stereo unspecified)
O=C(Nc1ccccc1-c1ccccc1)c1ccccc1[N+](=O)[O-] -3.5
Cc1sc(NC(=O)c2ccc3ncsc3c2)c(C(N)=O)c1C
Cc1ccc(NC(=O)C2CC(=O)N(c3ccc4c(c3)OCCO4)C2)cc1S(=O)(=O)N1CCCCCC1 (stereo unspecified) -1.45
CCOC(=O)CN(C)Cc1c[nH]c2ccccc12
Cc1cc(OCCCN2CCN(Cc3ccccc3)CC2)ccc1[N+](=O)[O-]
COc1ccccc1C(=O)NC(CCSC)C(=O)NNC(=O)c1ccccc1C (stereo unspecified)
Cc1ccc(C)c(OCCC(=O)OCC(=O)NC(=O)NCc2ccccc2)c1
COC(=O)c1ccc(C(NC(=O)OCc2ccccc2)/C(F)=C/[C@@H](C)C(=O)O)cc1 (stereo partly specified) -1.01
COc1ccc(CN(C)C(=O)CC(c2ccccc2)c2ccccc2)cc1 -2.95
COc1ccccc1-n1ccnc(SCC(=O)NC2CCCCC2)c1=O
O=S(=O)(Nc1ccc(-c2ccc(N3CCOCC3)nn2)cc1)c1cc(Cl)ccc1Cl -0.08
Cc1ccc(NC(=O)CSc2nnc(COc3ccccc3C)o2)cc1
Cc1ccc(C(=O)c2c(NC(=O)c3ccncc3)sc3c2CCCC3)cc1 -3.32
O=C(O/N=C(/c1ccccc1)c1ccncc1)c1ccccc1[N+](=O)[O-] -1.04
O=C1c2oc3ccccc3c(=O)c2C(c2cccc(O)c2)N1c1ccccn1 (stereo unspecified) -0.06
O=C(COC(=O)c1ccccc1)Nc1ccccc1Sc1ccccc1 -0.64
CC1(C)O[C@@H]2CC3C4C[C@H](F)C5=CC(=O)C=CC5(C)C4C(O)CC3(C)[C@]2(C(=O)CO)O1 (stereo partly specified)
COc1ccc(-c2cnc(SCCNC(=O)c3ccc4c(c3)OCO4)[nH]2)cc1
CC(C)(C)Oc1ncc(Br)c(OC(C)(C)C)n1
CC(=O)Nc1cccc(C(=O)OCC(=O)NCc2cc(C)c(O)c(C)c2)c1
C=CCOc1ccc(/C=C/C(=O)OCC(=O)NC(C)c2ccc(F)cc2)cc1 (stereo unspecified)
CCOc1cc(/C=N/NC(=O)c2cccc(S(=O)(=O)N3CCOCC3)c2)ccc1OCC(=O)N(C)C -0.36
O=C(COc1coc(CN2CCN(c3ccccc3)CC2)cc1=O)N1CCc2ccccc21
Cc1nc(-c2ccc(F)cc2)c(CC(=O)Nc2cccc(S(=O)(=O)N3CCOCC3)c2)s1 -0.75
COc1ccc(CCNC(=O)C(=O)NCC2CCCN2S(=O)(=O)c2cccs2)cc1OC (stereo unspecified)
CN1CCN(S(=O)(=O)c2ccc(Nc3ccc(F)cc3)nc2)CC1 -0.21
CN(N)c1nc(N2CCCC2)nc(N2CCCC2)n1 -0.33
COc1cc(C(O)c2nc3ccccc3n2C)cc(OC)c1OC (stereo unspecified) -0.53
CN1C(C(=O)NCC2CC2)CC2Cn3c(nc4ccccc43)C21 (stereo unspecified)
Cn1cccc1C(=O)NNC(=O)COc1ccc(Br)cc1 -0.05
O=[N+]([O-])c1ncc(Br)cc1Nc1ccccc1 -2.54
Cc1ccnc(NC(=O)CCC(=O)N(CC(=O)NCc2ccccc2)Cc2ccco2)c1 -0.05
CN(CC(=O)Nc1cccc(F)c1)C(=O)C1=COCCO1 -0.61
CC1CCCCC1NC(=O)c1cc(=O)[nH]c2ccccc12 (stereo unspecified) -0.66
CCOC(=O)c1c(NC(=O)C(C)Sc2c[nH]c3ccccc23)sc2c1CCC2 (stereo unspecified) -4.14
CCCCn1c(N)c(N(CC(C)C)C(=O)c2ccc(Br)o2)c(=O)[nH]c1=O
O=C(c1ccc(Cl)s1)N(Cc1nnc(-c2ccccc2Cl)o1)C1CC1 -0.68
CCOc1ccc(N(CC(=O)NCC2CCCO2)S(=O)(=O)c2ccc(C)cc2)cc1 (stereo unspecified) -0.74
O=C(COC(=O)c1ccccc1Br)Nc1nnc(-c2ccccc2)o1 -0.06
COc1ccc(OC)c(NC(=O)CN(Cc2ccc(Cl)cc2)S(C)(=O)=O)c1 -0.01
Cc1ccc(N2CC(C(=O)N3CCC4(CC3)CC(=O)c3ccccc3O4)CC2=O)cc1C (stereo unspecified)
CC1=CC(C)(C)Nc2ccc(OC(=O)CN3C(=O)C4CCCCC4C3=O)cc21 (stereo unspecified) -1.65
COc1ccccc1C(CNC(=O)c1cccc(NS(=O)(=O)c2ccc(Br)cc2)c1)N(C)C (stereo unspecified) -0.89
O=C(CSC1=NS(=O)(=O)c2cc(F)ccc2N1)Nc1ccccc1F
O=C(CN1CCN(c2ccc(O)cc2)CC1)Nc1cc(S(=O)(=O)N2CCOCC2)ccc1Cl -0.82
COc1ccc2sc(N(CCCN(C)C)C(=O)c3ccc(S(=O)(=O)N(C)C4CCCCC4)cc3)nc2c1
CCOC(=O)C1CCN(C(c2cc3cc(C)cc(C)c3[nH]c2=O)c2nnnn2C2CCCCC2)CC1 (stereo unspecified) -1.94
Cc1ccc2nc(COc3ccc(N(C)S(=O)(=O)c4ccccc4)cc3)cc(=O)n2c1
CCC(=O)N1CCN(c2ccccc2NC(=O)COc2cccc(C)c2C)CC1 -4.29
Cc1ccc(C(=O)CN2C(=O)NC3(CCc4ccccc43)C2=O)c(C)c1 (stereo unspecified) -1.41
CCc1ccccc1NC(=S)Nc1cc(OC)c(NC(=O)C(C)C)cc1OC -0.92
Cc1ccc2nc(SCC(=O)Nc3cccc4ccccc34)nc(=O)n2c1 -0.48
O=C(c1cc2ccccc2o1)N1CCN(c2cccc(C(F)(F)F)c2)CC1 -0.25
Cc1ccc(S(=O)(=O)NCCC(=O)OCC(=O)N(C)c2ccccc2)cc1
Cc1ccccc1C(=O)Nc1ccccc1NC(=O)c1ccccc1C
CC(C)N(C(=O)c1ccc(-c2ccccc2F)cc1)C(C)C -1.82
Cc1ccc(O)c(CNc2nc3ccccc3n2C)c1
O=C(Nc1ccc(OC(F)(F)F)cc1)c1ccc2c(c1)no[n+]2[O-]
COc1ccc(C)cc1NC(=O)C(Sc1ccccc1)c1ccccc1 (stereo unspecified) -2.05
O=C(CSc1nc2ccccc2o1)N1c2ccccc2Sc2ccc(Cl)cc21 -3.87
Cc1nn(C)c(C)c1NS(=O)(=O)c1ccc(OC(F)(F)F)cc1
O=C(c1cccc([N+](=O)[O-])c1)N1CCN(Cc2ccccc2)CC1
Cc1ccc(C(=O)C(C)OC(=O)Cc2n[nH]c(=O)c3ccccc23)cc1C (stereo unspecified)
COc1ccc(Cc2nnc(SCC(=O)N(c3ccccc3)C(C)C)n(N)c2=O)cc1 -2.15
CCCn1nc(C(=O)NNC(=O)CSCC(=O)Nc2cc(C)on2)c2ccccc2c1=O -2.13
